Consider seven compounds from PubChem BioAssay (Tox21).

Several values for one entry are separate records, joined by “and”; a condition that tells them apart may be missing. Equal values may be shown once. Records with an inconclusive call do not appear. Where a structure was tested more than once in an assay, its records may differ in their call. Activity calls are given as the source filed them. Unless noted, calls come from the whole dose curve.

The nature of assay [1]: Nuclear factor erythroid 2-related factor 2/antioxidant responsive element (Nrf2/ARE) small molecule agonists: luciferase reporter gene qHTS assay in human keratinocytes (AID 1919969; note: nearly all actives have a fitted effect of over 35% in size; note: potency is the fitted concentration of half-maximal effect). (In general: Reporter assays use an easily measured gene product as a stand-in for the process of interest.)
For assay [2], the target named is Gonadotropin-releasing hormone receptor (Homo sapiens) (UniProt P30968). Description: Human gonadotropin-releasing hormone receptor (GnRHR) small molecule agonists, calcium flux assay in GnRHR-HEK293 cells (AID 1920063). Note: nearly all actives have a fitted effect of over 35% in size. In a few lines:
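Cells: HEK293 stably expressing human GnRHR. Steps: overnight (18 h) culture, 1 h calcium dye loading at 37 C, compound addition, kinetic fluorescence read at 480/540 nm. Each compound tested at 15 concentrations in triplicate.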
On the technique in general: Calcium flux is commonly read through the fluorescence of an indicator in the cells.

The target in assay [3] is KiSS-1 receptor (Homo sapiens) (UniProt Q969F8). Description: Human kisspeptin (KISS1R) small molecule agonists, calcium flux assay in KISS1R-HEK293 cells (AID 1920064; active = well fitted activation curve with a large enough effect in the repeat runs). In a few lines: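 Cells plated and incubated 18 h; dye added, 1 h at 37 C; compounds in DMSO pinned in; signal read at 480/540 nm every second for 3 min. Each compound tested at 15 concentrations in triplicate.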

The nature of assay [4]: G protein-coupled receptor (GPCR) small molecule agonists, calcium flux assay: HEK293 wild type cell line counter screen (AID 1920065). An outline of the steps:
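Counter-screen of the Tox21 10K library for non-specific calcium release: dye-loaded cells received compounds in DMSO and were monitored by kinetic fluorescence (480/540 nm, 3 min). Fifteen concentrations, run in triplicate.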

Assay [5] is described as follows: p53 small molecule agonists, cell-based qHTS assay with human liver microsomes (AID 1963577).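 Note: p53 response element beta-lactamase reporter cells with liver microsomes plus NADPH.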 In a few lines: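 HLM-supplemented p53RE-bla reporter assay: 16 h compound exposure at 37 C, microsomes and NADPH each 0.5 mg/mL final, read by fluorescence intensity.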
A general note: In qHTS, concentration-response curves come from the screen itself.

Assay [6] in a line: p53 small molecule agonists, cell-based qHTS assay with rat liver microsomes (AID 1963578). In a few lines:
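Quantitative HTS of the Tox21 10K library: p53RE-bla cells, rat liver microsomes plus NADPH at 0.5 mg/mL final each, 16 h at 37 C, beta-lactamase fluorescence detection.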

Assay [7] is described as follows: p53 small molecule agonists, cell-based qHTS assay with human liver microsomes: qHTS cell viability counter screen (AID 1963579). Note: nearly all actives have a fitted effect of over 45% in size. An outline of the steps:
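Viability of p53RE-bla cells is measured as CellTiter-Glo luminescence following a 16 h, 37 C incubation with compound, liver microsomes from human donors and NADPH.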

Assay [8] is described as follows: p53 small molecule agonists, cell-based qHTS assay: qHTS cell viability counter screen (AID 1963581). Note: nearly all actives have a fitted effect of over 45% in size. An outline of the steps: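 Cells: HCT-116 with p53 response element-driven beta-lactamase. Treatment: 16 h, 37 C, compounds in DMSO. Read: CellTiter-Glo luminescence after 30 min RT.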
A short description of assay [9]: p53 small molecule agonists, cell-based qHTS assay (AID 1963582; active = well fitted activation curve with a large enough effect in the signal ratio in the repeat runs, not every such curve was filed as active; the % refers to the signal ratio). An outline of the steps:
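Quantitative HTS in p53RE-bla cells: after a 5 h settling period, compounds delivered in DMSO were left on cells for 16 h at 37 C, and reporter induction was measured as fluorescence following 2 h substrate loading.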

Assay [10] has as its target 5-hydroxytryptamine receptor 2A (Homo sapiens) (UniProt P28223). Description: 5-hydroxytryptamine receptor 2A (HTR2A) small molecule antagonists, cell-based qHTS assay (AID 1963586). Note: nearly all actives have a fitted effect of over 45% in size. In a few lines: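 Antagonist-mode intracellular calcium assay: DOI (4 nM) added after 5 min compound pre-incubation at room temperature to dye-loaded HTR2A-CHO cells. Fluorescence followed for 3 min, sampled every second.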

The target is the same in assay [11]. Description: 5-hydroxytryptamine receptor 2A (HTR2A) small molecule agonists, cell-based qHTS assay (AID 1963587). Note: nearly all actives have a fitted effect of over 30% in size. An outline of the steps:
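HTR2A-CHO cells, plated 18 h at 37 C/5% CO2, dye-loaded 1 h at 37 C; compounds in DMSO added by pin tool (agonist mode). Intracellular calcium flux read as kinetic fluorescence on FDSS over 2 min at 1 s intervals.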

The target of assay [12] is Muscarinic acetylcholine receptor M1 (Homo sapiens) (UniProt P11229). Description: Cholinergic receptor muscarinic 1 (CHRM1) small molecule antagonists, cell-based qHTS assay (AID 1963588). Note: nearly all actives have a fitted effect of over 40% in size. In a few lines: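 CHRM1-CHO calcium-flux assay, antagonist mode. Cells were seeded 18 h, dye-loaded 1 h at 37 C and given compound for 5 min at RT, then acetylcholine was added at 50nM. FDSS fluorescence was read 3 min; 15 concentrations, three runs.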

Assay [13] can be described thus: cAMP Responsive Elements (CRE) small molecule agonists, cell-based qHTS assay (AID 1963590). In a few lines: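 Agonist mode qHTS in CRE-bla HEK 293T cells: compounds dosed from DMSO for 3 h at 37 C/5% CO2, followed by LiveBLAzer B/G FRET substrate for 2 h at room temperature.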
Assay [14] is described as follows: cAMP Responsive Elements (CRE) small molecule antagonists, cell-based qHTS assay (AID 1963591; active = well fitted inhibition curve with a large enough effect in the signal ratio in the repeat runs, not every such curve was filed as active; the % refers to the signal ratio). In a few lines:
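Antagonist mode: test compounds are co-incubated with the adenylyl cyclase activator NKH477 (0.25 uM final) on CRE-bla HEK293T cells for 3 h at 37 °C, followed by LiveBLAzer substrate loading.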

For assay [15], the target named is Beta-2 adrenergic receptor (Homo sapiens) (UniProt P07550). Description: Adrenergic beta2 receptor (ADRB2) small molecule antagonists, cell-based qHTS assay (AID 1963592). Note: series mostly up to about 92 µM; nearly all actives have a fitted effect of over 50% in size. In a few lines: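 Cells (CHO, stable ADRB2 overexpression) incubated 18-20hr at 37C; compounds added from DMSO; agonist mix (1nM isoproterenol, 100uM IBMX, 25uM Ro-20-1724) added; 0.5hr RT; d2-cAMP and anti-cAMP-cryptate added; 1hr RT; 665/615 nm read.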

Assay [16] has the same target. Briefly: Adrenergic beta2 receptor (ADRB2) small molecule agonists, cell-based qHTS assay (AID 1963593).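 Note: CHO cells stably overexpressing human ADRB2.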 An outline of the steps:
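CHO cells stably over-expressing ADRB2 were plated overnight at 37C, then dosed with compounds plus a stimulation mix containing 100uM IBMX and 25uM Ro-20-1724 for 0.5hr at room temperature. cAMP was measured by HTRF competition, 1hr.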

The target in assay [17] is D(2) dopamine receptor (Homo sapiens) (UniProt P14416). Briefly: Dopamine D2 receptor (DRD2) small molecule agonists, cell-based qHTS assay (AID 1963594). Note: nearly all actives have a fitted effect of over 35% in size. In a few lines: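 HEK293 cells stably expressing DRD2 were cultured 24 h at 37 C, then given Ro20-1724 (0.1 mM final) and compounds for 10 min at room temperature. NKH477 (200nM) was then added for 30 min. cAMP was read by HTRF.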

The target is the same in assay [18]. Description: Dopamine D2 receptor (DRD2) small molecule antagonists, cell-based qHTS assay (AID 1963595; active = well fitted inhibition curve with a large enough effect in the signal ratio in the repeat runs, with a control signal flat; the % refers to the signal ratio). In a few lines: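 HTRF cAMP read-out at 665 and 620 nm emission (340 nm excitation). Antagonist mode: compounds were tested against 12 nM quinpirole in DRD2-HEK293 cells, with 200 nM NKH477 raising cAMP and 0.1 mM Ro20-1724 blocking its breakdown.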
Assay [19] is described as follows: p53 small molecule agonists, cell-based qHTS assay with rat liver microsomes: qHTS cell viability counter screen (AID 1963580). Note: nearly all actives have a fitted effect of over 45% in size. In a few lines:
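In HCT-116 cells carrying a p53 response element-bla reporter, compounds were metabolically activated in situ by rat liver microsomes with NADPH over 16 h. Cell ATP content then served as the cytotoxicity measure.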

For assay [20], the target named is Muscarinic acetylcholine receptor M1 (Homo sapiens) (UniProt P11229). Description: Cholinergic receptor muscarinic 1 (CHRM1) small molecule agonists, cell-based qHTS assay (AID 1963589). Note: nearly all actives have a fitted effect of over 35% in size. In a few lines:
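Agonist-mode qHTS in CHO cells stably carrying human muscarinic M1. Intracellular calcium is tracked by fluorescence every second after compound transfer; each compound runs at 15 concentrations in three independent runs.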

Chain of Muscarinic acetylcholine receptor M1 (Homo sapiens) (P11229 whole entry, looked up): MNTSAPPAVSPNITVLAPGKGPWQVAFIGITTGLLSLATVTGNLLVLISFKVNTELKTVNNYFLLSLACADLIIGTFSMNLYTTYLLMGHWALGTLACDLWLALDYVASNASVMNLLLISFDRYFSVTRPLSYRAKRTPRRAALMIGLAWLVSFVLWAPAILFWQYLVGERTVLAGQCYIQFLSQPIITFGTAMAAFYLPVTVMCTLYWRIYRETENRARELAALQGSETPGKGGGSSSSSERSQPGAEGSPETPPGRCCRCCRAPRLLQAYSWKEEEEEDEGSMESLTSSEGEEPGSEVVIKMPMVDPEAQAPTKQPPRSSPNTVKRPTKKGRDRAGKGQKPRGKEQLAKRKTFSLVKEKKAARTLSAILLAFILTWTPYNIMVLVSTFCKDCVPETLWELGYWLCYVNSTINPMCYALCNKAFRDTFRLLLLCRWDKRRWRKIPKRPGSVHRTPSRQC
Chain of 5-hydroxytryptamine receptor 2A (Homo sapiens) (P28223 whole entry, looked up): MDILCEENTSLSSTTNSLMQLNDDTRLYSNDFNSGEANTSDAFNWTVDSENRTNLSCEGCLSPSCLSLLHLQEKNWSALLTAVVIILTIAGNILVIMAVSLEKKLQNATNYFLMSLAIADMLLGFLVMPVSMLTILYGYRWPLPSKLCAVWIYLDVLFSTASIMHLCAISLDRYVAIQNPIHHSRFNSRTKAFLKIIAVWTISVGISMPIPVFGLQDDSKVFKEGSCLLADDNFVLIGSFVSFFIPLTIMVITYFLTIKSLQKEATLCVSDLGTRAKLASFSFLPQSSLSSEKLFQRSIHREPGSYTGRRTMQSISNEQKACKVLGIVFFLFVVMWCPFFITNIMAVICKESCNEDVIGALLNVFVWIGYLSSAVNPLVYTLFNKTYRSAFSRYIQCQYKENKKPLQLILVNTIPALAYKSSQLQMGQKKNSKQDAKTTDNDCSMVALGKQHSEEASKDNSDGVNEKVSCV
Chain of Beta-2 adrenergic receptor (Homo sapiens) (P07550 whole entry, looked up): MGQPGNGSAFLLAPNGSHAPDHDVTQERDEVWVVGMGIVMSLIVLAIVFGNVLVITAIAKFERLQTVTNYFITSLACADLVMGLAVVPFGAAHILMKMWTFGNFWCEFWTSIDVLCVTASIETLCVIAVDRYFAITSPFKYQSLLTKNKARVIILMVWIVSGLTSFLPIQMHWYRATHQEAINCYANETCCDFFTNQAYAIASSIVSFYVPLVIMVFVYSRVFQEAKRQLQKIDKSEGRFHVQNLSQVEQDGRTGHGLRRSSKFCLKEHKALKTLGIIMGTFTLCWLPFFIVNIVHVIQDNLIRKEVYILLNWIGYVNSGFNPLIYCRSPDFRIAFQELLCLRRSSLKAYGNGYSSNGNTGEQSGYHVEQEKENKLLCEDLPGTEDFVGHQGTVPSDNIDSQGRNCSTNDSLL
Chain of D(2) dopamine receptor (Homo sapiens) (P14416 whole entry, looked up): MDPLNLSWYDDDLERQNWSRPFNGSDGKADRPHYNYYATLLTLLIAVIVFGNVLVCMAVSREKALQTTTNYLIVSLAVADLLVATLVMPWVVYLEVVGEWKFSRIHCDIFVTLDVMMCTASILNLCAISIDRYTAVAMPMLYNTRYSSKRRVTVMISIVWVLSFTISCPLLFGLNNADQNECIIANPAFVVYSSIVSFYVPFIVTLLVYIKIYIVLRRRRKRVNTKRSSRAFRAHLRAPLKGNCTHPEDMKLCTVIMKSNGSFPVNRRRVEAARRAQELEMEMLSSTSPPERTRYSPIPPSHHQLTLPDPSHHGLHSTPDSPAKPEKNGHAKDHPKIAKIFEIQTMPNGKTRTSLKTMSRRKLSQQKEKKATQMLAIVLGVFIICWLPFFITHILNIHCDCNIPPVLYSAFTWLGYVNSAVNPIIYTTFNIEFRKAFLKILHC
Chain of Gonadotropin-releasing hormone receptor (Homo sapiens) (P30968 whole entry, looked up): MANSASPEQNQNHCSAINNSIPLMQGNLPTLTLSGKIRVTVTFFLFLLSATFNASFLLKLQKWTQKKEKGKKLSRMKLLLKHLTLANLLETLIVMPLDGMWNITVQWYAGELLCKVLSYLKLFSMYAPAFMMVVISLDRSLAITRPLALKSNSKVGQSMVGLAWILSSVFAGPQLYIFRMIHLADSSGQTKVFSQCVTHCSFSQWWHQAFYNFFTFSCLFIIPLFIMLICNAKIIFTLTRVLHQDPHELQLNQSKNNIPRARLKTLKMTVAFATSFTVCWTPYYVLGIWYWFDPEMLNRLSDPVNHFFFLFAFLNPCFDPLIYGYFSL
Chain of KiSS-1 receptor (Homo sapiens) (Q969F8 whole entry, looked up): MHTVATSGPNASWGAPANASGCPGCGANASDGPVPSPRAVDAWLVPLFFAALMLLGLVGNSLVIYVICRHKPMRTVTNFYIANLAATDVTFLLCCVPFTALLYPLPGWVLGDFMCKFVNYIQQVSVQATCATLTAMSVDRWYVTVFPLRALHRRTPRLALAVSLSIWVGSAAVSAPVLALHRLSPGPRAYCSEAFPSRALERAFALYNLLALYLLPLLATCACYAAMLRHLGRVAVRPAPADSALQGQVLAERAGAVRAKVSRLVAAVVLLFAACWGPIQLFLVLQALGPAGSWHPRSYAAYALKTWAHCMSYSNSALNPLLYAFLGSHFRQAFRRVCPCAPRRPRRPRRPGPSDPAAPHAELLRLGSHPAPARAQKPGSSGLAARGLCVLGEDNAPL

Turning to `Nc1ncnc2nc[nH]c12`, the Potency result in [1], in assay [2], in assay [3], in assay [4], in assay [5] and in assay [6] was “inactive” throughout. Besides, the Potency entry in assay [7], in [8], in [9], in assay [10], in [11] and in [12] was “inactive” in each case. The Potency entry in assay [13], in assay [14], in [15], in assay [16], in assay [17] and in [18] was “inactive” in each case.
In the case of `CCc1cccc(C)c1N`, the Potency result in assay [1], in assay [2], in [3], in assay [4], in assay [5] and in [6] was “inactive” in each case. The Potency entry in [7], in [19], in [8], in assay [9], in assay [10] and in assay [11] was “inactive” each time. Besides, the Potency entry in [20], in [13], in assay [14], in assay [15], in assay [16] and in assay [17] was “inactive” throughout. In addition, the Potency entry in assay [18] was “inactive”.
Turning to `CC(C)=CCC/C(C)=C/C=O`, the Potency result in assay [1], in assay [2], in [3], in [4], in [5] and in assay [6] was “inactive” in each case. For the same compound, the Potency result in assay [7], in assay [19], in assay [8], in assay [9], in assay [10] and in assay [11] was “inactive” throughout. Moreover, the Potency result in assay [12], in assay [20], in [13], in assay [14], in assay [15] and in [16] was “inactive” throughout. Further, the Potency entry in assay [17] and in assay [18] was “inactive” throughout.
Turning to `COc1ccc2[nH]cc(CCNC(C)=O)c2c1`, the Potency result in assay [1], in [2], in assay [3], in assay [4], in assay [5] and in [6] was “inactive” in each case. Also, the Potency result in assay [7], in assay [19], in [8], in assay [9], in assay [13] and in assay [14] was “inactive” throughout. The Potency entry in assay [15], in [16], in [17] and in [18] was “inactive” each time.
As to `Nc1ccc(S(=O)(=O)Nc2nccs2)cc1`, the Potency result in assay [1], in assay [2], in assay [3], in [4], in [5] and in assay [7] was “inactive” throughout. For the same compound, the Potency result in [19], in assay [8], in [9], in [13], in [14] and in [16] was “inactive” in each case. Besides, the Potency result in assay [17] and in [18] was “inactive” each time.
Take `O=C(O)c1ccc(C(=O)O)cc1`: the Potency entry in [1], in assay [2], in assay [3], in assay [4], in [5] and in [6] was “inactive” in each case. Besides, the Potency result in assay [7], in assay [19], in [8], in assay [9], in [10] and in [11] was “inactive” in each case. Further, the Potency result in [12], in assay [20], in assay [13], in assay [14], in [15] and in assay [16] was “inactive” throughout. The Potency result in assay [17] and in assay [18] was “inactive” throughout.
As for `Nc1cccc(N)c1`, the Potency result in assay [1] is “inactive and 21.4 µM (active)”. Moreover, the Potency entry in assay [2], in [3], in assay [4], in assay [5], in assay [6] and in assay [7] was “inactive” throughout. Besides, the Potency entry in [8], in assay [9], in assay [10], in [11], in assay [12] and in assay [20] was “inactive” each time. For the same compound, the Potency result in [13], in assay [14], in assay [17] and in assay [18] was “inactive” each time.
